Results filed as inconclusive are left out. The source made the active and inactive calls. How the source made its calls, unless noted: active means hit-call score of the fitted dose curve at least 0.9, where 1 is the maximum; inactive means score below 0.9.
Tests used:
[1] = target: Paired box protein Pax-6 (Homo sapiens) (UniProt P26367); assay: ATG_Pax6_CIS: Attagene CIS-FACTORIAL HepG2 Assay for human Paired Box 6 (PAX6) (AID 2282956); conditions: HepG2 CIS-FACTORIAL PAX6 reporter transcription, RNA readout; actives raise or lower the signal
Paired box protein Pax-6 (Homo sapiens), sequence (P26367 whole entry, looked up): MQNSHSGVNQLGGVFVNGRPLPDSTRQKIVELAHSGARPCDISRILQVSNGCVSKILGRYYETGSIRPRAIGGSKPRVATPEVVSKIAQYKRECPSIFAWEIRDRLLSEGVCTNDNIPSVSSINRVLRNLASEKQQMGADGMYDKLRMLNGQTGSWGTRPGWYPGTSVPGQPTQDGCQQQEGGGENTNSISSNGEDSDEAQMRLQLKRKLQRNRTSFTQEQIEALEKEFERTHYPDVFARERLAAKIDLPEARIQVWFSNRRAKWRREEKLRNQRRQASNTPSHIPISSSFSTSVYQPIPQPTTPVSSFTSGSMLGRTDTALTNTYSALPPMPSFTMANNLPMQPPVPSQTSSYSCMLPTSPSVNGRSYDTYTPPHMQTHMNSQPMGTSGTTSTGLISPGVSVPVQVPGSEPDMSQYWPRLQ
How it was run: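 DMSO-referenced bidirectional fits of reporter mRNA fluorescence; HepG2 with transient cis-promoter MRTUs, 24 h post-dose, RT-PCR plus capillary electrophoresis detection.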

[2] = ATG_PXRE_CIS: Attagene CIS-FACTORIAL HepG2 Assay for human Pregnane X Receptor Element (PXRE) (AID 2282957); conditions: HepG2 Attagene CIS-FACTORIAL PXRE reporter, mRNA; actives raise or lower the signal
How it was run: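 Fluorescent capillary electrophoresis of amplified reporter cDNA gave the signal, collected 24 h after dosing HepG2 cells that held transfected cis-element reporter constructs.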

[3] = ATG_PPRE_CIS: Attagene CIS-FACTORIAL HepG2 Assay for human Peroxisome Proliferator-activated Response Element (PPRE) (AID 2282958); conditions: HepG2 PPRE cis-element reporter, Attagene transcription factor profiling; actives raise or lower the signal
How it was run: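 After human HepG2 hepatoma cells were transiently transfected with cis-promoter reporter constructs, they were exposed to test chemicals for 24 hours. Reporter RNA was then reverse-transcribed, PCR-amplified, FAM-labeled, HpaI-digested and quantified by capillary electrophoresis.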

[4] = ATG_RORE_CIS: Attagene CIS-FACTORIAL HepG2 Assay for human RAR-related Orphan Receptor Element (RORE) (AID 2282959); conditions: HepG2 Attagene cis-factorial RORE reporter, mRNA; actives raise or lower the signal
How it was run: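 Measured here: transcript induction of a cis-regulated reporter in HepG2 cells transiently transfected via FuGene 6. After 24 h, RNA was processed by RT-PCR and fluorescent capillary electrophoresis; DMSO defined baseline activity.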

[5] = target: Transcription factor Sp1 (Homo sapiens) (UniProt P08047); assay: ATG_Sp1_CIS: Attagene CIS-FACTORIAL HepG2 Assay for human Specificity Protein 1 (Sp1) (AID 2282961); conditions: HepG2 Sp1 cis-reporter transcription, actives raise or lower the signal
Transcription factor Sp1 (Homo sapiens), sequence (P08047 whole entry, looked up): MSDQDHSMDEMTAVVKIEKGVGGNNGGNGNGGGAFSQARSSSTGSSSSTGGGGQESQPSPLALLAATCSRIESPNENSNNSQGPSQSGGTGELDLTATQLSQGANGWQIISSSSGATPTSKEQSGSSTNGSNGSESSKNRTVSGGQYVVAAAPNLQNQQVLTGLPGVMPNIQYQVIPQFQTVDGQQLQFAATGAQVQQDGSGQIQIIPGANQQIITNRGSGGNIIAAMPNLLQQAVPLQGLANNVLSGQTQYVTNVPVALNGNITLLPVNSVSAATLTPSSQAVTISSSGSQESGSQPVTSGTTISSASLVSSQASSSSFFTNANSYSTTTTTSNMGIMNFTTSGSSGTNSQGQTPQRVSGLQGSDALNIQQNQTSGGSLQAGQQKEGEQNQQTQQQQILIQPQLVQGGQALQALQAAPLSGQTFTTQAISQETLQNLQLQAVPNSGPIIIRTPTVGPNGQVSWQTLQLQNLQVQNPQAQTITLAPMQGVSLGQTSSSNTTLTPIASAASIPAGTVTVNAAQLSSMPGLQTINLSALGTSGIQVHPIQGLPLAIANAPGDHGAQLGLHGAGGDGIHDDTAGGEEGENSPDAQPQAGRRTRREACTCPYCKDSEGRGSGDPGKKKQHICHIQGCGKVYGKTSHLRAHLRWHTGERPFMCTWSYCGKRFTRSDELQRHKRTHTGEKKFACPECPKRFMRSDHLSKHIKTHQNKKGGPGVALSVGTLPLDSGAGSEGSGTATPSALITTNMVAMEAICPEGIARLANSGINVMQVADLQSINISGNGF
How it was run: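 After transient transfection of HepG2 cells with cis-promoter reporter units and 24 h chemical treatment, reporter transcripts were quantified by RT-PCR and capillary electrophoresis fluorescence. Gain- and loss-of-signal fitted against DMSO.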

[6] = ATG_SREBP_CIS: Attagene CIS-FACTORIAL HepG2 Assay for human Sterol Regulatory Element Binding (SREBP) (AID 2282962); conditions: HepG2 Attagene cis-factorial SREBP reporter, mRNA; actives raise or lower the signal
How it was run: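 In this cis-format assay, HepG2 liver cells express reporters controlled by promoter elements responsive to native transcription factors. Exposure lasts 24 h; reporter mRNA fluorescence from capillary electrophoresis gives the signal, fitted bidirectionally against DMSO.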

[7] = ATG_TA_CIS: Attagene CIS-FACTORIAL HepG2 Assay for human TA Basal Promoter (AID 2282964); conditions: HepG2 Attagene CIS-factorial TA basal promoter reporter; actives raise or lower the signal
How it was run: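 Background-control readout: TA basal promoter reporter mRNA, fitted in both directions relative to DMSO. Measured by RT-PCR and capillary electrophoresis 24 hours after treating HepG2 human liver cells transiently carrying multiplexed cis-regulated reporter constructs.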

[8] = ATG_TCF_b_cat_CIS: Attagene CIS-FACTORIAL HepG2 Assay for human T-Cell-Factor with beta-catenin (TCF/b-cat) (AID 2282965); conditions: HepG2 TCF/beta-catenin cis-reporter transcription, actives raise or lower the signal
How it was run: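 In this cis-format system, transfected HepG2 cells report endogenous transcription factor activity. Readout after 24 h exposure is reporter transcript abundance from RT-PCR and capillary electrophoresis, analysed for gain or loss of signal versus DMSO.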

[9] = ATG_TAL_CIS: Attagene CIS-FACTORIAL HepG2 Assay for human TAL Basal Promoter (AID 2282966); conditions: HepG2 Attagene cis-factorial TAL promoter reporter; actives raise or lower the signal;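 further: background control endpoint measuring basal TAL promoter reporter mRNA not a specific factor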
How it was run: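 Transiently transfected HepG2 (cis-regulated reporter units), 24 h treatment, mRNA read by fluorescent CE after RT-PCR; bidirectional fit, DMSO baseline.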

[10] = ATG_TGFb_CIS: Attagene CIS-FACTORIAL HepG2 Assay for human Transforming Growth Factor (TGF) (AID 2282967); conditions: HepG2 Attagene CIS TGFb reporter, mRNA transcription; actives raise or lower the signal
How it was run: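 Endogenous TGFB1-linked transcription factor activity read as reporter mRNA via RT-PCR and capillary electrophoresis, 24 h after dosing transiently transfected HepG2 cells. Gain or loss of signal fitted relative to DMSO.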

[11] = ATG_VDRE_CIS: Attagene CIS-FACTORIAL HepG2 Assay for human Vitamin D Receptor Element (VDRE) (AID 2282968); conditions: HepG2 VDRE cis-reporter transcription, actives raise or lower the signal
How it was run: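 Transfected HepG2 reporter cells, chemical treatment 24 h. RNA isolated, cDNA amplified with reporter-specific primers, products analysed by capillary electrophoresis. Endpoint fitted in both directions versus DMSO.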

[12] = target: Nuclear receptor subfamily 1 group I member 3 (Homo sapiens) (UniProt Q14994); assay: ATG_CAR_TRANS: Attagene TRANS-FACTORIAL HepG2 Assay for human Constitutive Androstane Receptor (CAR) (AID 2282969; active means hit-call score of the fitted dose curve at least 0.9, where 1 is the maximum;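 further: activators raise reporter mRNA above DMSO so AC50 marks induction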); conditions: HepG2 Attagene TRANS-FACTORIAL CAR reporter
Nuclear receptor subfamily 1 group I member 3 (Homo sapiens), sequence (Q14994 whole entry, looked up, the tested form may be a part): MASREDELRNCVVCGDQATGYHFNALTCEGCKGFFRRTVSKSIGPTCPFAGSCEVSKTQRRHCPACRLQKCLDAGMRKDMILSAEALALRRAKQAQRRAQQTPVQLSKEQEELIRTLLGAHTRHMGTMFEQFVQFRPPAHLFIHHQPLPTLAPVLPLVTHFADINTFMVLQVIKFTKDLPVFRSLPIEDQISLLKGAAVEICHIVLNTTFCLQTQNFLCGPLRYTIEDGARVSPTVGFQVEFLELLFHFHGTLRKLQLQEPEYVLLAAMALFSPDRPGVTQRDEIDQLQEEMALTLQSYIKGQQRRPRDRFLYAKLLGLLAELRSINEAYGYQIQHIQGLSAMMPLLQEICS
How it was run: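 Steps: transient transfection of HepG2 with multiple GAL4-UAS reporter units; 24 h compound incubation; RNA isolation, RT-PCR, 6-FAM primer extension, HpaI digest; capillary electrophoresis. Gain-of-signal relative to DMSO negative control.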

[13] = target: X-box-binding protein 1 (Homo sapiens) (UniProt P17861); assay: ATG_Xbp1_CIS: Attagene CIS-FACTORIAL HepG2 Assay for human X-box Binding Protein 1 (XBP1) (AID 2282972); conditions: HepG2 XBP1 cis-element reporter, Attagene multiplex; actives raise or lower the signal
X-box-binding protein 1 (Homo sapiens), sequence (P17861 whole entry, looked up): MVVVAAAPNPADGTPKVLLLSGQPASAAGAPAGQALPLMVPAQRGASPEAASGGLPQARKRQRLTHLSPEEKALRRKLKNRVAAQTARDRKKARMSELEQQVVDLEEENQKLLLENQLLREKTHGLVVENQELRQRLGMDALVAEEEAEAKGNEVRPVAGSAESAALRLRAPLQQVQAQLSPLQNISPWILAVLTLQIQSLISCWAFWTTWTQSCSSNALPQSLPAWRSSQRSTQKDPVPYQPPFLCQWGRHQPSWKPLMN
How it was run: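 Changes in reporter transcript abundance, read by RT-PCR and capillary electrophoresis, reflect endogenous transcription factor activity. Transfected HepG2 cells received compound for 24 hours; DMSO defined baseline for bidirectional analysis.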

[14] = ATG_M_19_TRANS: Attagene TRANS-FACTORIAL HepG2 Assay for M19 Transcription Factor (Internal Marker) (AID 2282974; active means hit-call score of the fitted dose curve at least 0.9, where 1 is the maximum); conditions: HepG2 Attagene TRANS-FACTORIAL M19 internal marker reporter
How it was run: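 Gain-of-signal in reporter mRNA, relative to DMSO, was scored from capillary electrophoresis fluorescence. HepG2 cells carried transiently transfected multiple reporter transcription units and were incubated with test chemicals for 24 h.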

[15] = target: Signal transducer and activator of transcription 3 (Homo sapiens) (UniProt P40763); assay: ATG_STAT3_CIS: Attagene CIS-FACTORIAL HepG2 Assay for human Signal Transducer and Activator of Transcription 3 (STAT3) (AID 2282963); conditions: HepG2, Attagene cis-factorial STAT3 reporter transcription; actives raise or lower the signal
Signal transducer and activator of transcription 3 (Homo sapiens), sequence (P40763 whole entry, looked up): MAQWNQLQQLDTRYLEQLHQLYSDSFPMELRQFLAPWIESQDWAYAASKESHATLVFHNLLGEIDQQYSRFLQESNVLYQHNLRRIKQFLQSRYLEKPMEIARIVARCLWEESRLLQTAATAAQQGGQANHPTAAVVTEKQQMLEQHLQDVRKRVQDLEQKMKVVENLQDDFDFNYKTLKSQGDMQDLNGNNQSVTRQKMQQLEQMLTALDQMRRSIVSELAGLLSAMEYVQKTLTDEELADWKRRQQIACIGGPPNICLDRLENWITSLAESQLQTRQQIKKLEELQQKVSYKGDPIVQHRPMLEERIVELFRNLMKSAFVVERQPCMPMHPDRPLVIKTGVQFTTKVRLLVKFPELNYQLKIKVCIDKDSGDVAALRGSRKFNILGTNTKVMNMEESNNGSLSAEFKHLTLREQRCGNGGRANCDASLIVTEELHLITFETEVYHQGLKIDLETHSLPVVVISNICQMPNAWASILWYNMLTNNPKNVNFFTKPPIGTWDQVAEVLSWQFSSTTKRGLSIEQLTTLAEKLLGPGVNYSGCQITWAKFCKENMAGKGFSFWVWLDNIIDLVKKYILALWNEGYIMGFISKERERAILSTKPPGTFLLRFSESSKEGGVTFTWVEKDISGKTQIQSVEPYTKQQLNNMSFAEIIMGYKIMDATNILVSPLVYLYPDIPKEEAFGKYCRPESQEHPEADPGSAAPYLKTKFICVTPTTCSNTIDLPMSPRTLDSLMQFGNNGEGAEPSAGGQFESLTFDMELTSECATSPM
How it was run: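 Uses human liver HepG2 transiently carrying cis-regulated reporter transcription units. Following 24 h dosing, reporter mRNA induction was detected by RT-PCR and capillary electrophoresis, analysed bidirectionally versus DMSO.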

[16] = target: Estrogen receptor (Homo sapiens) (UniProt P03372); assay: ATG_ERa_TRANS: Attagene TRANS-FACTORIAL HepG2 Assay for human Estrogen Receptor alpha (ERa) (AID 2282970; active means hit-call score of the fitted dose curve at least 0.9, where 1 is the maximum); conditions: HepG2 Attagene TRANS ERa GAL4 reporter, mRNA
Estrogen receptor (Homo sapiens), sequence (P03372 whole entry, looked up, the tested form may be a part): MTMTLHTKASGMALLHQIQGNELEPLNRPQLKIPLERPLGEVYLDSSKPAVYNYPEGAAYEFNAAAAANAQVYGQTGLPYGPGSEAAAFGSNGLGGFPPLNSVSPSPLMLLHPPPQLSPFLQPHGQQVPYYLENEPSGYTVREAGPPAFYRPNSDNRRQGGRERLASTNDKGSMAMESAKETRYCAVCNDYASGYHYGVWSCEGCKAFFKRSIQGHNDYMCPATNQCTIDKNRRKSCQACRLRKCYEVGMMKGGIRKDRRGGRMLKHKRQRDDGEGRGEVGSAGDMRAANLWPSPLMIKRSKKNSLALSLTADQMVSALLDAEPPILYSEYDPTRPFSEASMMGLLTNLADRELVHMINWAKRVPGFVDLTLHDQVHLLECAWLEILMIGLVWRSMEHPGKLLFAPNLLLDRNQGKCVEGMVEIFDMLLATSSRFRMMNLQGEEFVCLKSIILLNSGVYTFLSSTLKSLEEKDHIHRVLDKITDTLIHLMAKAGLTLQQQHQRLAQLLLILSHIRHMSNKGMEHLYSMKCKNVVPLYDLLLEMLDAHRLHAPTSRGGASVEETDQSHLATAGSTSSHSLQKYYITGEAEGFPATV
How it was run: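 One of 30 multiplexed endpoints from a HepG2 TRANS system, this one reports ERa-Gal4-driven reporter mRNA. Transcripts were quantified 24 hours post-dosing by fluorescent RT-PCR and capillary electrophoresis, with activity scored as induction over DMSO.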

[17] = ATG_GAL4_TRANS: Attagene TRANS-FACTORIAL HepG2 Assay for GAL4 (Internal Marker) (AID 2282976; active means hit-call score of the fitted dose curve at least 0.9, where 1 is the maximum); conditions: HepG2 Attagene TRANS GAL4 internal marker reporter
How it was run: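 HepG2 cells transiently transfected with multiplexed GAL4-UAS reporter constructs were dosed for 24 h. Reporter mRNA was measured by RT-PCR, 6-FAM primer extension, HpaI digestion and capillary electrophoresis, and gain of signal was fitted relative to DMSO.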

[18] = ATG_Sox_CIS: Attagene CIS-FACTORIAL HepG2 Assay for human SRY-box transcription factor (SOX) (AID 2282960); conditions: HepG2 Attagene cis-factorial SOX reporter, mRNA; actives raise or lower the signal
How it was run: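 Using transiently transfected HepG2 cells, reporter transcription driven by cis elements was assessed 24 h after dosing. Signal was fluorescence of capillary-separated RT-PCR products, with DMSO defining baseline activity.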

[19] = target: Estrogen-related receptor gamma (Homo sapiens) (UniProt P62508); assay: ATG_ERRg_TRANS: Attagene TRANS-FACTORIAL HepG2 Assay for human Estrogen-Related Receptor gamma (ERRg) (AID 2282977; active means hit-call score of the fitted dose curve at least 0.9, where 1 is the maximum;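 further: hits increase reporter signal over DMSO so potencies reflect activators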); conditions: HepG2 Attagene TRANS reporter, ERRg transactivation
Estrogen-related receptor gamma (Homo sapiens), sequence (P62508 whole entry, looked up, the tested form may be a part): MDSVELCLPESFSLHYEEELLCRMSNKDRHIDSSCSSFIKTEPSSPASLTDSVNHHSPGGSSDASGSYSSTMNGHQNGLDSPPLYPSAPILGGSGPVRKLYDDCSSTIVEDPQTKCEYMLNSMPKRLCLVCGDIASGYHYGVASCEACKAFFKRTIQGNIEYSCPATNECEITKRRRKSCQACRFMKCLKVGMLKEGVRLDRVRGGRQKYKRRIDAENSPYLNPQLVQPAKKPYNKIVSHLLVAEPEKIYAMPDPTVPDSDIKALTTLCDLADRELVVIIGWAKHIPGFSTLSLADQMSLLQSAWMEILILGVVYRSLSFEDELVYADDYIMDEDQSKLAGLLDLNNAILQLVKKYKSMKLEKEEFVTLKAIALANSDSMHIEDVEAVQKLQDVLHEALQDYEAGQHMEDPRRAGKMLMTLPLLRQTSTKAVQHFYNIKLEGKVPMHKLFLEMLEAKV
How it was run: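 Readout: fluorescent reporter-mRNA fragments resolved by capillary electrophoresis after RT-PCR and HpaI cut. Cells: transiently transfected HepG2 carrying GAL4-UAS reporters driven by exogenous NR-Gal4 chimeras, dosed 24 h. Activity fitted upward relative to DMSO baseline.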

[20] = target: Steroid hormone receptor ERR1 (Homo sapiens) (UniProt P11474); assay: ATG_ERRa_TRANS: Attagene TRANS-FACTORIAL HepG2 Assay for human Estrogen-Related Receptor alpha (ERRa) (AID 2282971; active means hit-call score of the fitted dose curve at least 0.9, where 1 is the maximum); conditions: HepG2 Attagene TRANS reporter, ERRa transactivation
Steroid hormone receptor ERR1 (Homo sapiens), sequence (P11474 whole entry, looked up, the tested form may be a part): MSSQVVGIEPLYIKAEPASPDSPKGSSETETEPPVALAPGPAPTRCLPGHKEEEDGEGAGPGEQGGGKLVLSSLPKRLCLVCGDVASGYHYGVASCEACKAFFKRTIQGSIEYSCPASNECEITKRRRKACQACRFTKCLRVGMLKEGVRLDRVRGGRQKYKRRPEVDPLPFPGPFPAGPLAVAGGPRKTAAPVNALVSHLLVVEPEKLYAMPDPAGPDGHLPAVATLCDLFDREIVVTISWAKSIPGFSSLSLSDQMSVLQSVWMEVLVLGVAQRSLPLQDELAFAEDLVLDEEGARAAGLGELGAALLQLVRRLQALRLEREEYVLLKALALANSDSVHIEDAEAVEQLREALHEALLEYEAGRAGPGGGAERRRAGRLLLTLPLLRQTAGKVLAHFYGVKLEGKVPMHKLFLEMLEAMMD
How it was run: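 HepG2 cells transiently transfected with multiplexed GAL4-UAS reporter units reading chimeric ERRa-Gal4 activity; 24 h compound exposure. Reporter mRNA measured by RT-PCR, 6-FAM labelling, HpaI digest and capillary electrophoresis; gain of signal fitted versus DMSO baseline.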

Measured: outcome

O=C1CCCC(=O)O1
not listed: [15] | [16] | [17] | [18] | [19] | [20]
inactive: all other assays above

C=C(C)C(=O)OCC(C)C
not listed: [6] | [8] | [12] | [18] | [19] | [20]
inactive: all other assays above

Nc1ccc(Cl)cc1Cl
not listed: [5] | [8] | [11] | [12] | [14] | [16] | [17] | [20]
inactive: all other assays above

CCOC(F)(F)C(F)(F)C(F)(F)C(F)(F)F
inactive: [1] | [2] | [3] | [4] | [5] | [6] | [15] | [8] | [11] | [13] | [17]

[Cl][Nd]([Cl])[Cl]
not listed: [5] | [6] | [8] | [12] | [16] | [17] | [19]
inactive: all other assays above

— PubChem BioAssay (EPA / NIEHS)
